This is part of a sample that, as a whole, favours compounds with a hit. Of some 83,000 tested, about 20% had one in any assay.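 In brief: 96-well plates, 48 h treatment, single concentration, percent growth endpoint.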 A number with no mark means an inactive call. Calls of active or inactive are those of the source. How the source made its calls: active means growth percent below 10; inactive means the rest.
Assays:
Test in all cases: NCI-60 one-dose screen, 48 h (100 = growth as untreated, 0 = no growth, -100 = all killed)
Conditions in all cases: 10 µM unless noted
SK-MEL-2 melanoma = test system: SK-MEL-2 melanoma
EKVX NSCLC = test system: EKVX NSCLC
SN12C renal = test system: SN12C renal
UO-31 renal = test system: UO-31 renal
TK-10 renal = test system: TK-10 renal
ACHN renal = test system: ACHN renal
CAKI-1 renal = test system: CAKI-1 renal
A498 renal = test system: A498 renal
CCRF-CEM leukemia = test system: CCRF-CEM leukemia
MOLT-4 leukemia = test system: MOLT-4 leukemia

Row | SMILES | growth (SK-MEL-2 melanoma) | growth (EKVX NSCLC) | growth (SN12C renal) | growth (UO-31 renal) | growth (TK-10 renal) | growth (ACHN renal) | growth (CAKI-1 renal) | growth (A498 renal) | growth (CCRF-CEM leukemia) | growth (MOLT-4 leukemia)
1 | O=C(O)CCCN1C(=O)/C(=C/C(Cl)=C/c2ccccc2)SC1=S | 59.3% | 40.2% | -6.97% (active) | -46% (active) | 30.3% | -93.1% (active) | 24.2% | 87.5% | 2.55% (active) | 9.65% (active)
2 | COc1ccc(-c2nc(SCC(C)C)nc(N/N=C\c3ccc(F)cc3)c2C#N)cc1 | 104% | 93.9% | 78.6% | 67.2% | 81.5% | 30.3% | 91.1% | 74.4% | 82.3% | 88.2%
3 | O=C1/C(=C/c2ccccc2Br)COc2ccc(O)c(O)c21 | 48.8% | 61.7% | -67.6% (active) | -92.1% (active) | 29.5% | -44.9% (active) | 22.2% | 116% | 1.62% (active) | 2.79% (active)
4 | O=C1Nc2ccccc2/C1=C\c1nc(-c2ccccc2F)n2ccccc12 | -6.84% (active) | 47.6% | 14.5% | -16.2% (active) | -6.87% (active) | -58.5% (active) | -13.9% (active) | -10.4% (active) | 79% | 70.6%
5 | Cn1ccc2c3c(ccc21)CC3=O | 126% | 103% | 106% | 107% | 124% | 111% | 92.3% | 92.6% | 111% | 88.9%
6 | O=C1c2cccnc2C(=O)c2c1c(C(=O)NCCn1ccnc1)c1ccccn21 | 26.6% | 56.9% | 4.77% (active) | 61.3% | 116% | 31.5% | 86.9% | 57.3% | 11.8% | 1.95% (active)
7 | Cn1c(=O)c2c(nc(NC3=NS(=O)(=O)c4ccccc43)n2CC(=O)N2CCc3ccccc32)n(C)c1=O | 106% | 102% | 96.9% | 75.9% | 108% | 102% | 92.7% | 58.9% | 101% | 112%
8 | Oc1c(Cl)cc(Cl)c2ccc(Cn3cc(-c4ccc(C(F)(F)F)cc4)nn3)nc12 | 95.4% | 81% | 76.9% | 68.5% | 97.3% | 36.7% | 21% | 83.7% | 6.1% (active) | -8.16% (active)
9 | Nc1ncnc2c1N=C(c1ccc(Cl)cc1)CC(c1ccc3c(c1)OCO3)N2 (stereo not given) | 52% | 94.6% | 97.2% | 80.5% | 111% | 87.6% | 84.1% | 99.5% | -54.1% (active) | 71.5%
10 | COC(C(=O)[C@@H](O)[C@@H](C)O)[C@@H]1Cc2cc3cc(O[C@H]4C[C@@H](O[C@H]5C[C@@H](O)[C@H](O)C(C)O5)[C@H](O)C(C)O4)cc(O)c3c(O)c2C(=O)[C@H]1O[C@H]1C[C@@H](O[C@H]2C[C@@H](O[C@H]3C[C@@H](OC)[C@H](O)C(C)O3)[C@@H](O)C(C)O2)[C@H](O)C(C)O1 (stereo not given in full) | 33.2% | 68.4% | 33% | 64.5% | 59.5% | 53.6% | 73.5% | -5.04% (active) | 68.9% | 48.2%
11 | C=C(C)[C@@H]1CC[C@]2(C(=O)N3CCN(C)CC3)CC[C@]3(C)[C@H](CC[C@@H]4[C@@]5(C)CC(=C/c6ccncc6)/C(=N/O)C(C)(C)[C@@H]5CC[C@]43C)[C@@H]12 | 83.8% | 84.6% | 74.7% | 45.5% | 85.2% | 75.9% | 63.8% | 96.8% | 57.9% | 33.9%
12 | CN1CCN(Cc2ccc(NC(=O)c3cncc(C#Cc4cnc(N)c5ccccc45)c3)cc2C(F)(F)F)CC1 | -81.6% (active) | -96.3% (active) | -90.7% (active) | -89.7% (active) | -90% (active) | -100% (active) | -92.1% (active) | -87% (active) | -6.38% (active) | 2.94% (active)
13 | S=C1CCSC(=S)N1CCCN1C(=S)CCSC1=S | 96.1% | 101% | 75.6% | 45.1% | 66% | 44.4% | 58.9% | 102% | 16.7% | 30.1%
14 | CCOC(=O)C(=Cc1cccc(Br)c1)C(=O)OCC | 31.7% | 61.1% | 34.8% | 52.4% | 58.5% | 27.7% | 59.4% | 95.1% | 11.7% | 16.6%
15 | O=C(CSc1nc2sc3c(c2c(=O)n1-c1ccccc1)CCCCC3)N/N=C/c1ccc(F)cc1 | 91.9% | 80% | 16.3% | 88.2% | 69.1% | 26.8% | -13.7% (active) | 89.7% | 46% | 67.1%
16 | COc1cc(OC)c2sc(-c3ccc(-n4cncc4-c4ccc(OC)c(OC)c4)cc3)nc2c1 | 33.5% | 54.7% | 72.3% | 25.5% | 71.9% | 38.7% | 8.81% (active) | 56.3% | 53.2% | 33.6%
17 | C#Cc1cccc(Nc2ncnc3ccc(-c4cncc(NS(C)(=O)=O)c4)cc23)c1 | -39.7% (active) | 4.65% (active) | 24.2% | 38.4% | -3.64% (active) | 33.2% | 54.9% | -10.7% (active) | 14% | -28.3% (active)
18 | C[C@@H]1CCC[C@H]1CC(N)C(=O)O (stereo not given in full) | 132% | 98.4% | 114% | 99% | 130% | 99.5% | -76.8% (active) | 97.9% | 104% | 114%
19 | OCCNCCCOc1ccc2ncnc(Nc3ccc(Oc4cccc(C(F)(F)F)c4)c(Cl)c3)c2c1 | 73.5% | 27% | 58.1% | 26% | 49% | -45.4% (active) | 9.01% (active) | 58.8% | 6.8% (active) | 1.07% (active)
20 | Fc1cccc(CNc2c3ccccc3nc3ccccc23)c1F | 107% | 62.9% | 49% | 40.1% | 89.2% | 30.6% | 45.7% | -0.792% (active) | 62.4% | 28.4%
21 | OCCCC1CCN(C(Cc2ccccc2)c2ccccc2)CC1 (stereo not given) | 52% | 96.2% | 102% | 78.3% | 84.1% | 81.8% | 91.4% | 97.9% | 100% | 99.1%
22 | C1=C(N2CCCC2)CCC1 | 112% | 95.2% | 98.1% | 73.5% | 121% | 111% | 79.1% | 109% | 106% | 96.6%
23 | CC1=NN(c2nc(SCC(=O)Nc3nc4ccc(C)cc4s3)nc(-c3ccccc3)c2C#N)C(=O)C1 | 111% | 106% | 95.6% | 67.8% | 131% | 96.3% | 87.3% | 101% | 107% | 99.8%
24 | COc1ccc2[nH]cc(-c3nc(-c4c[nH]c5ccncc45)cs3)c2c1 | 84.7% | 10.8% | 71.9% | 49% | 71.1% | 4.58% (active) | 9.06% (active) | 81.5% | -7.05% (active) | -8.02% (active)
25 | Cc1cc(Cl)ccc1Nc1nc(C(F)(F)F)ccc1C(=O)N/N=C/c1ccc([N+](=O)[O-])cc1 | -33.5% (active) | -8.42% (active) | 4.6% (active) | -27.1% (active) | -8.71% (active) | -22.9% (active) | 2.14% (active) | 88.9% | -12.9% (active) | -5.84% (active)
26 | Cc1ccccc1Cn1cnc2ccc(-c3cc(NC(=O)c4ccc(NC5CCN(C)CC5)cc4)n[nH]3)cc21 | 98.3% | 91.9% | 29.7% | 89.2% | 105% | 107% | 68.6% | 47.8% | 72% | 43%

From PubChem BioAssay (NCI)
